An excerpt weighted towards active compounds, which were near 2.8% of everything screened.
LDHA block: qHTS assay for inhibitors of human lactate dehydrogenase; L-lactate dehydrogenase A chain (Homo sapiens), P00338; activity change, % (values are at about 110 or 230 µM); actives 0.15% (n = 480,000); purified LDHA, NADH/diaphorase-resazurin fluorescence; hits give low values; in the data active = activity change below about -30%; inconclusive = mostly about -25% to -30%;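 note: plate controls were DMSO wells for no effect and wells without enzyme for full effect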
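Remaining NADH was detected by diaphorase (0.133 mg/mL) converting 37 µM resazurin to fluorescent resorufin, read at 0 and 20 minutes. The preceding 5-minute room-temperature reaction used 2 nM LDHA, 0.2 mM sodium pyruvate and 0.06 mM NADH at pH 7.4.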
D3 antag: qHTS of D3 Dopamine Receptor Antagonist: qHTS; D3R cells, DiscoveRx beta-arrestin luminescence, antagonist mode; hits give low values; max response, negative = inhibition, %; actives 2.5% (n = 360,000); AID 652054, 2013; in the data active = max response below about -50%; inconclusive = no clear call, values can overlap the other calls; note: % is set by controls: 0 for no effect and ±100 for the full control effect
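Cells expressing the human receptor were seeded at 1500 cells/well, incubated overnight at 37 degrees C in 5% CO2, then exposed to library compounds with dopamine controls for 90 minutes at 37 degrees C before luminescent detection.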
PI4K2A inh: qHTS for small molecular inhibitors of PI4K2A; purified PI4K2A, ADP-Glo luminescence, 1 h; hits give low values; activity change, negative = inhibition, % at 76.9 µM; Phosphatidylinositol 4-kinase type 2-alpha (Homo sapiens), Q9BTU6; actives 0.13% (n = 420,000); in the data active = activity change below about -50%; inconclusive = mostly about -30% to -49%;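 note: -100% = wells without enzyme as full effect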
Target sequence (Q9BTU6 whole entry, looked up): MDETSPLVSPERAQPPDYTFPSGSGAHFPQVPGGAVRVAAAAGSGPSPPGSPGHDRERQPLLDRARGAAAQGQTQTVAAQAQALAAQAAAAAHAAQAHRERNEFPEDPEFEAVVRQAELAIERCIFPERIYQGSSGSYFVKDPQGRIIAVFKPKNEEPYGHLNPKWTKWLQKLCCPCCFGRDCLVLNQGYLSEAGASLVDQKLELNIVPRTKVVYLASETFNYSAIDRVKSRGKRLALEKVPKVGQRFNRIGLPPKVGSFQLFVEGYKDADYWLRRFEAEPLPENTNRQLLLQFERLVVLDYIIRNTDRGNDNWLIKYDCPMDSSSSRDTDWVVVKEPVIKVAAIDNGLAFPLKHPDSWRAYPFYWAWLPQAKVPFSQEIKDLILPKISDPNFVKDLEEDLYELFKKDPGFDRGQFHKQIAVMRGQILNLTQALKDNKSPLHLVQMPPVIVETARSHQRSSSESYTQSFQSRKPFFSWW
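In this quantitative HTS, ADP production by PI4K2A was quantified luminescently after 1 h at ambient temperature; 100 microM adenosine served as plate-quality control.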
DRD3 agonist: qHTS of D3 Dopamine Receptor Agonist: qHTS; max activation, %; D3R DiscoveRx beta-arrestin cells, luminescence, 90 min; actives 0.58% (n = 410,000); AID 652048, 2013; in the data active = max activation above about 30%; note: 0% is about no effect
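Agonist-mode cell screen: cells plated at 1500/well and incubated overnight at 37 °C, then exposed to library compounds for 90 min at 37 °C. Detection reagent was added for 30–60 min at room temperature, and luminescence was read.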
pAkt inh: HTS Assay for Inhibitors of Akt Phophorylation: Primary Screen; Neuro2A IGF-stimulated pAkt S473 HTRF, 20 min; hits give low values; activity change, % for hits at 50 µM; actives 0.32% (n = 360,000); AID 651550, 2012; in the data active = activity change below about -80%; inconclusive = mostly about -51% to -80%; note: % is set by controls: 0 for no effect and ±100 for the full control effect
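Neuro2A cells (4,500/well, DMEM with 0.5% FBS) were treated with compound at a single 50 µM final concentration, stimulated with 6 nM IGF for 20 min at 37 °C, and lysed. Phospho-Akt Ser473 was read by HTRF as 665/615 ratio ×10^4.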
RGS4 inhibitor: Inhibitors of Regulator of G Protein Signaling (RGS) 4: qHTS. Regulator of G-protein signaling 4 (Homo sapiens), P49798. actives 0.039% (n = 390,000). Potency, µM (titrated, usually from 114 µM), for the others: at the highest dose activity change, negative = inhibition, most hits filed as inhibitors. Transcreener GDP fluorescence polarization, RGS4-accelerated GTP hydrolysis; active = well fitted inhibition curve with a large enough effect; inconclusive = small, poorly fitted or top-dose-only effect; inactive = no such curve, though single readings can be large or run the other way; note: potency is the fitted concentration of half-maximal effect; % is set by controls: 0 for no effect and ±100 for the full control effect; nearly all actives have a fitted effect of over 75% in size
Target sequence (P49798 whole entry, looked up): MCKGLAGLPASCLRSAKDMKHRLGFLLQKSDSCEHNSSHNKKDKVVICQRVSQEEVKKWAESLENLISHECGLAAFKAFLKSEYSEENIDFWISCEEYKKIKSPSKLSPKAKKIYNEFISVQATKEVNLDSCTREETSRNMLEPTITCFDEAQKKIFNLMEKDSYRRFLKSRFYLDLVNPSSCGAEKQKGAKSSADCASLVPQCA
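MLSMR compounds (23 nl, pin-transferred) preincubated 10 min at room temperature with a 500nM (2x) first reagent, then RGS4 at 900nM (2x) plus Transcreener GDP mix added; fluorescence polarization (620/688 nm) read before and after 90 min at 30 °C.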
Numbers without * were called inactive; i = inactive; u = inconclusive; x = no result shown; [ ] = dose if it differs, or a comment.

SMILES	LDHA block	D3 antag	PI4K2A inh	DRD3 agonist	pAkt inh	RGS4 inhibitor
Cc1cc2oc3c(c(=O)c2cc1C)C(c1cccc(Br)c1)N(Cc1ccco1)C3=O (configuration not stated)	-3.8	-15.7	-4.2	1.9	i	-30.5%
CCCCN(C)c1c(C)nc2ccc(C(=O)N(C)CCN(C)C)cn12	3.7	-71.4*	-0.6	-12.8	i	x
O=C(OCc1cccc([N+](=O)[O-])c1)c1c2c(nc3ccccc13)CCCCC2	4.3	x	x	x	x	x
O=C(Nc1ccccc1C(=O)NC(Cc1c[nH]c2ccccc12)C(=O)O)c1ccco1 (configuration not stated)	-3.7	-54.5*	2.5	4.3	i	-24.8%
CN(C)CCCNC1CCCC1	7.4	x	x	x	x	x
CC1CCN(Cc2c(C(=O)N3CCc4ccccc4C3)nc3ccc(Cl)cn23)CC1	3.5	-89.1*	-5.7	-18.5	i	30.2%
COC(=O)C(F)(Sc1c(C)n(C)n(-c2ccccc2)c1=O)C(F)(F)F (configuration not stated)	-6.4	-59.6*	4.5	-0.9	i	10.2%
O=C(CCC(=O)N1CCOc2ccc(Cl)cc21)NCCCN1CCC(Cc2ccccc2)CC1	-0.8	-70.6*	2.1	-14.2	i	-4.9%
O=[N+]([O-])c1ccc(-[n+]2ccc3ccccc3c2)c([N+](=O)[O-])c1	17.0	-105.7*	2.2	-46.3	i	u
CCOc1c(Br)cc(/C=C/C(=O)c2ccc(C#N)cc2)cc1OC	-6.8	x	x	x	x	x
COc1ccc(/C=N/NC(=O)c2nc(-c3ccccc3)cc(-c3ccccc3)n2)cc1OC	-1.2	18.9	4.5	-4.6	i	-15.8%
O=C(CN1C(=O)S/C(=C\c2ccccc2Cl)C1=O)Nc1ccc2oc(=O)ccc2c1	-2.9	x	x	x	x	x
O=C(NNC(=O)c1cc2cc(Br)ccc2oc1=O)c1ccc(O)cc1	-2.6	-62.4*	-1.1	-1.1	i	0.9%[11.4 µM]
Cc1nc2ccc(NC(=O)c3cc([N+](=O)[O-])cc([N+](=O)[O-])c3Cl)cc2s1	6.6	-67.8*	-19.8	11.0	i	u
COC(=O)c1[nH]c2cc(OC)ccc2c1NC(=O)CCN1CCSCC1	-3.3	-70.0*	0.4	-2.3	i	-4.5%
Cc1ccccc1NC(=O)CSc1nnc(-c2ccccc2)n1-c1ccccc1	-2.4	-7.9	-4.8	-6.6	-98.1%*	-21.2%
CC(C)C(=O)/C(C#N)=C\c1ccc(-c2ccccc2F)o1	3.8	x	x	x	x	x
O=C1c2ccccc2C(=O)c2c(O)c(O)cc(O)c21	49.9	-66.9*	-14.0	-92.2	i	-9.2%
O=c1[nH]c(=O)n(Cc2ccco2)c2c1C(C(F)(F)F)(C(F)(F)F)N=C(c1ccccc1)N2	-12.2	x	x	x	x	x
CC1(C)OC(=O)C=C[C@]2(C)[C@H]3CC[C@@]4(C)[C@H](c5ccoc5)OC(=O)[C@H]5O[C@]54[C@]3(C)C(=O)C[C@@H]12	-2.1	13.0	-1.2	-2.5	i	4.0%
Cc1cccc(NC(=O)c2cc(-c3cccs3)nc3ccccc23)n1	0.2	x	x	x	x	x
O=c1oc2ccccc2c(NC2CCCC2)c1NS(=O)(=O)c1ccc(Cl)cc1	17.5	x	x	x	x	x
O=C(CN1CCCCC1)Nc1cccc([N+](=O)[O-])c1	-2.6	-62.1*	2.8	-18.4	i	15.2%
O=C(NC1CC2CCCC(C1)N2C(=O)Nc1ccc(Cl)c(C(F)(F)F)c1)C1CC1 (configuration not stated)	-13.3	2.2	1.9	-7.7	i	4.8%
O=C(CN1CCN(c2ccccc2F)CC1)c1c[nH]c2ccccc12	1.9	u	-8.5	-2.7	i	-6.7%
SMILES	LDHA block	D3 antag	PI4K2A inh	DRD3 agonist	pAkt inh	RGS4 inhibitor
CC(C)(C)C(=O)/C=C(\N)c1ccncc1	-4.6	u	6.0	-0.5	-101.1%*	16.7%
CC1(Oc2ccc(-n3ccnc3)cc2)CCN(Cc2cccn2-c2nccs2)C1 (configuration not stated)	-4.9	0.0	-1.2	56.1*	i	x
COC(=O)c1[nH]c2ccccc2c1NC(=O)Oc1ccccc1	2.4	-52.3*	-6.2	-2.4	i	-19.2%
CN(Cc1ccccc1)C1CCN(Cc2ccccc2Cl)CC1	-4.5	x	x	x	x	x
CC(C)(C)CNC(=O)c1nc[nH]c1C(=O)N1CCOCC1	9.8	x	x	x	x	x
COc1ccc(Cl)cc1C=CC=NNS(=O)(=O)c1ccc(C)cc1	-3.6	-88.5*	14.0	-24.2	i	-43.7%
CC(C)NC(=O)C(Sc1ccccc1)c1ccccc1 (configuration not stated)	-0.9	4.1	0.0	1.0	i	31.9%
Cc1ccc(C(Nc2ccc3nnnn3n2)c2cccs2)cc1 (configuration not stated)	-4.5	x	x	x	x	x
COc1cc(NC(=O)NCCN2CCN(c3ccccc3)CC2)cc(OC)c1OC	3.5	-11.9	6.5	-24.7	i	-18.5%
COCCN(C(=O)COC(=O)c1cnc(C)cn1)c1c(N)n(Cc2ccccc2)c(=O)[nH]c1=O	-2.7	-77.1*	-0.9	-12.9	i	1.5%
CCCOC(=O)N[C@@H]1C(=O)N2C(C(=O)OCCC)=C(C)CS[C@H]12	2.6	-53.2*	-5.7	-16.6	i	-0.2%
CSCC[C@@H](C(=O)NCCCCCCCCCCC(=O)N1CCN(C(=O)OC(C)(C)C)CC1)n1cc(CCO)nn1	0.0	76.8	0.4	23.6	i	-7.2%
O=C(O)C1C2C=CC(C2)C1C(=O)Nc1ccccc1C(F)(F)F (configuration not stated)	-1.0	x	x	x	x	x
Cc1ccccc1Nc1nc(-c2ccc(C)c([N+](=O)[O-])c2)cs1	11.1	x	x	x	x	x
O=C(Nc1ccc(Cl)cn1)c1cccc(S(=O)(=O)N2CCCC2)c1	-8.0	8.1	-2.1	8.2	i	-7.8%
NCCCC[C@H]1NC(=O)[C@H](CCC(=O)O)NC(=O)c2cc([N+](=O)[O-])cc(I)c2OCC[C@@H](C(N)=O)NC1=O	-39.7*	-24.4	-10.9	-18.5	i	7.8%
COc1ccc(C2/C(=C(/O)c3ccccc3)C(=O)C(=O)N2CCN2CCOCC2)c(OC)c1 (configuration not stated)	7.2	-56.5*	6.1	-0.4	i	-0.7%
Cc1ccccc1C(NC(=O)C1CCN(Cc2ccc(Oc3ccccc3)cc2)CC1)c1ccsc1 (configuration not stated)	-1.0	-56.3*	-7.7	-13.7	i	x
O=S(=O)(c1ccc(F)cc1)N1CCN(CC(O)COCc2cccs2)CC1 (configuration not stated)	-14.5	-28.3	5.4	0.4	i	18.5%
